Measured values from PubChem BioAssay AID493056 (National Center for Advancing Translational Sciences (NCATS), 2011).
In all, about 360,000 compounds went through this assay and about 2,400 (0.67%) were called active. For the sample, actives were picked, then their nearest neighbours and some compounds at random. A number with no mark means an inactive call. Cut-off read from the data, not from the text of the source: active = enhancement above about 30%; inactive = the rest.

Target: Thyrotropin-releasing hormone receptor (Homo sapiens) (UniProt P34981)
Assay: qHTS for Small Molecule Agonists and Allosteric Enhancers of Human TRH Receptor: Primary Screen for Enhancers; note: 0% is about no effect
Settings: TRHR cells, fluo-8 calcium fluorescence, EC20 TRH enhancement; at 2 µM; active compounds read high
Outline: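 TRHR-expressing cells loaded with fluo-8 calcium dye were read kinetically (ex 480/em 530) during compound addition, then stimulated with an EC20 of TRH (10 nM final). Enhancement of the Gq-mediated intracellular calcium response was scored.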

Chain of Thyrotropin-releasing hormone receptor (Homo sapiens) (P34981 whole entry, looked up): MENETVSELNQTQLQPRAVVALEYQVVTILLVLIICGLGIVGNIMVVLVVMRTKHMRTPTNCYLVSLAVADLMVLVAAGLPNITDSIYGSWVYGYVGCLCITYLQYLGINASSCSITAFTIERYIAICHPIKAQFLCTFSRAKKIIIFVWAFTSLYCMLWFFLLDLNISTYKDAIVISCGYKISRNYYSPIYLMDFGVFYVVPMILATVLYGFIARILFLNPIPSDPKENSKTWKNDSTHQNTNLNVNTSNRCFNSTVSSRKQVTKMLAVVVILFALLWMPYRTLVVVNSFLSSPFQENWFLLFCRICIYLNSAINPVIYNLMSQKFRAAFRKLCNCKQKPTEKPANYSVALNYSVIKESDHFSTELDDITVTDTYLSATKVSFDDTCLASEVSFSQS

Structure (SMILES)	enhancement
CCc1ccccc1NC(=O)CSc1nc(C)c(C(=O)Nc2ccccc2)c(-c2ccc(Cl)cc2)c1C#N	-0.268%
O=C(Cn1cnc2ccccc2c1=O)NCC1COc2ccccc2O1 (stereo not given)	38.9% (active)
CCc1ccc(NC(=O)CSc2nc3c([nH]c4ccccc43)c(=O)n2-c2cccc(OC)c2)cc1	2.51%
CC(C)(C)n1nc2c(c1NC(=O)c1cc3ccccc3o1)CSC2	1.55%
COc1ccccc1CNC(=O)c1ccc(-n2c(C)cc3c2CCCC3)cc1	-0.647%
CC(=O)c1ccc(N2CCN(C3C(=O)c4ccccc4N3C(C)=O)CC2)cc1 (stereo not given)	-5.78%
CCCCN(C(=O)C(CCSC)N1C(=O)c2ccccc2C1=O)c1c(N)n(CCC)c(=O)[nH]c1=O (stereo not given)	-0.146%
CCC(C)NC(=O)c1ccc(N2CCC3(CC2)OCCO3)c([N+](=O)[O-])c1 (stereo not given)	-9.06%
CCc1ccc(Sc2cc(C(=O)NCCCOC(C)C)c3ccccc3n2)cc1	-9.07%
COc1ccc(Cc2n[nH]c(=S)n2NC(=O)Nc2ccc(C)cc2)cc1	-6.6%
Cc1ccc(-c2cnc(NCc3ccc(C(C)C)cc3)n2C)cc1	2.38%
CCn1c(CN2CCC(C)CC2)nc2cc(NC(=O)c3ccccc3[N+](=O)[O-])ccc21	3.72%
Cn1c(C(=O)N2CCC(C(=O)N3CCN(c4ccccc4)CC3)CC2)cc2sccc21	0.218%
CCOc1ncccc1C(=O)OCC(=O)N1c2ccccc2CC1C (stereo not given)	156% (active)
Cc1cc2c(s1)c1cnn(Cc3cc(F)c(Cl)cc3Cl)c(=O)c1n2C	-6.51%
CCc1ccc(-n2nc(C)c3c(C)cc(=O)n(CC(=O)Nc4ccc(F)cc4C)c32)cc1	6.58%
CC1=CC(C)(C)N(C(=O)CSc2nccn2C)c2cc(C)ccc21	-7.93%
Cc1nn(Cc2ccccc2)c(C)c1C(=O)N1CCN(CC(=O)Nc2ccccc2Cl)CC1	66.2% (active)
COc1ccc(C2CC(=O)Nc3c2c(=O)nc2c(C)cccn32)cc1OC (stereo not given)	15%
COc1ccc(CCNC(=O)C(=O)NCC(c2ccco2)S(=O)(=O)c2cccs2)cc1OC (stereo not given)	-2.44%
Cn1c(=O)n(Cc2c(F)cccc2Cl)c(=O)c2c1nc1n2CCN1c1ccc(F)cc1	0.582%
CCCC(=O)Nc1cc2nn(-c3ccccc3)nc2cc1C	-3.06%
Cc1cc(Cl)ccc1OCC(=O)N(Cc1ccc(N(C)C)cc1)C1CCS(=O)(=O)C1 (stereo not given)	-2.26%
COc1ccc(/C=C/CN2CCCC(C(=O)c3cc(F)ccc3F)C2)cc1 (stereo not given)	31.8% (active)
CCCOc1ccc(Cc2c(O)nc(N)[nH]c2=O)cc1C	5.99%
COc1ccc(-c2nc(CN3CCC(C(=O)NCc4ccccc4)CC3)c(C)o2)cc1OC	3.63%
COc1ccc(C2Sc3ccccc3NC3=C2C(=O)c2ccccc23)c(OC)c1OC (stereo not given)	-4.93%
C=CCC1=C/C(=C\c2c(N)n3nc(CC(=O)N4CCOCC4)sc3nc2=O)C=C(OC)C1=O	52.7% (active)

Structure (SMILES)	enhancement
Cc1nc2cccnc2nc1C	1.62%
Cc1cccc(NC(=O)CSc2nc3c([nH]c4ccccc43)c(=O)n2-c2cc(C)cc(C)c2)c1	1.49%
COC(=O)/C(C#N)=C/c1occc1C	32.7% (active)
O=C(COC(=O)c1ccc(O)cc1O)NNC(=O)c1cccs1	6.82%
O=C(NCc1nnc(C(=O)Nc2ccc(C(F)(F)F)cc2Cl)o1)c1ccccc1	0.059%
Cc1cn(C)c(CC(=O)NCc2ccccc2)c1C(=O)O	-2.62%
CC(CCc1ccccc1)NC(=O)c1cnc(Cl)c(Cl)c1 (stereo not given)	-11.8%
O=C(NCc1cccs1)c1ccc(Br)o1	-3.47%
COc1ccc(CCNC(=O)C2CCCN(Cc3nc(-c4cccc(Cl)c4)oc3C)C2)cc1OC (stereo not given)	-8.38%
Cc1ccc(C(=O)Nc2cc3c(cc2N2CCCC2)n(C)c(=O)c(=O)n3C)cc1	32.4% (active)
O=C(NC1C2CC3CC(C2)CC1C3)c1ccc(N2CCNCC2)c([N+](=O)[O-])c1 (stereo not given)	2.28%
O=C(c1ccc(OC2CCN(C/C=C/c3ccc(F)cc3)CC2)cc1)N1CCCCC1	0.691%
COC(=O)c1ccc(CNC(=O)C2CCC(=O)N(Cc3cccc(F)c3)C2)cc1 (stereo not given)	-7.88%
CCC(CC)c1nnc(NC(=O)C2=COCCO2)s1	36.4% (active)
CC(=O)N1CCN(CC(=O)Nc2ccc(C)c(F)c2)CC1	47.8% (active)
COc1ccc(CCN2C(=O)c3oc4cc(C)cc(C)c4c(=O)c3C2c2ccccc2F)cc1OC (stereo not given)	-0.372%
Cc1ccc(CN2CCc3nc(N4CCN(C)CC4)ncc3C2)cc1	-1.43%
CCOCCCNC(=O)c1c(NC(=O)c2nc(SC)ncc2Cl)sc2c1CCCC2	6.4%
Cc1nc2nc(NCc3cccc(Br)c3)[nH]n2c(=O)c1Cc1ccccc1	2.4%
CN1CCOc2cc(S(=O)(=O)N3CCN(S(=O)(=O)c4c(F)cccc4F)CC3)cnc21	-0.823%
CC1(C)Cc2c(C#N)c(SCc3nc4ccccc4[nH]3)nc(N3CCOCC3)c2CO1	34.4% (active)
Cc1ccccc1OCc1nc2c3cnn(-c4ccccc4F)c3ncn2n1	8.56%
Cc1cccc(N2CCN(C(=O)CN(C)S(=O)(=O)c3ccc4c(c3)CCC(=O)N4)CC2)c1C	2.84%
COc1cc(C(=O)NCC(=O)NCCSc2ccc(Br)cc2)cc(OC)c1OC	1.93%
Cc1ccc(C(=O)Nc2c(C(=O)NC(C)(C)C)oc3ccccc23)cc1	6.66%
CCOc1ccc(NC(=O)CSc2c3c(nc4ccccc24)CCCC3)cc1	-3.93%
CCCc1cc(=O)[nH]c(SCC(=O)N2C(C)CCCC2C)n1 (stereo not given)	6.92%
